Experiment [1] in a line: HepG2 liver cancer cell viability effects, profiling panel, resazurin fluorescence, 24 h, PK04 Diversity Set (AID 1172). Further: test concentration not given here. Conditions: higher = more signal. Background: The colour change of resazurin is a common sign of viable cells or microbes.
A short description of experiment [2]: basal S. cerevisiae growth modulation, no modifier, primary screen, OD600, strain BY4716, 24 h, basal condition (AID 1173). As to conditions: OD600, 24 h, higher = more signal, called active from +8 up or from −8 down.
A short description of experiment [3]: MM1S myeloma cell viability, profiling panel, resazurin fluorescence, basal, 24 h, PK04 Diversity Set (AID 1174).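 Further: MM1S multiple myeloma cell line; test concentration not given here.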 Conditions: higher = more signal, called active from +8 up or from −8 down.
Experiment [4] has as its target Dihydroorotate dehydrogenase (quinone), mitochondrial (Plasmodium falciparum (isolate 3D7)) (UniProt Q08210). Description: PfDHODH enzyme inhibitors, primary screen, biochemical, C-terminal His tag, absorbance 600 nm (AID 1175).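 Further: recombinant parasite enzyme with a five histidine tag at its C terminus; test concentration not given here.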 As to conditions: DCIP absorbance 600 nm, higher = more signal, called active from +8 up or from −8 down.
Experiment [5] is described as follows: P. aeruginosa biofilm formation inhibitors, primary screen, strain PAO1, LB-PBS medium, absorbance 600 nm (AID 1176). Further: test concentration not given here. As to conditions: P. aeruginosa PAO1 growth/biofilm, A600, 12 h; higher = more signal.
A short description of experiment [6]: S. cerevisiae RM11-1a growth modifiers, primary screen, strain RM11-1a, OD600, basal, 24 h (AID 1177).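 Further: cultures grown under basal conditions with no added stressor; test concentration not given here.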 Conditions: OD600, 24 h, higher = more signal, called active from +8 up or from −8 down.
Experiment [7] is described as follows: E. coli acrAB mutant growth effects, primary screen, E. coli filamentation inducers, strain DRC39, OD650, 24 h (AID 1178).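 Further: growth measured as culture turbidity by optical density at 650 nm; test concentration not given here.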 Conditions: higher = more signal, called active from +8 up or from −8 down.
Experiment [8] in a line: E. coli acrAB mutant growth effects, primary screen, E. coli filamentation inducers, strain DRC39, OD650, 48 h (AID 1179).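 Further: screen aims at cell division blockers that make cells filament.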 As to conditions: E. coli DRC39 delta-acrAB growth, higher = more signal, called active from +8 up or from −8 down.
Experiment [9] in a line: RPMI8226 myeloma cell viability, profiling panel, resazurin fluorescence, basal, 24 h, PK04 Diversity Set (AID 1180).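 Further: RPMI8826 multiple myeloma cell line at 5000 cells per well; test concentration not given here.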 As to conditions: higher = more signal.
The target of experiment [10] is E3 ubiquitin-protein ligase XIAP (Homo sapiens) (UniProt P98170). Description: XIAP binders, primary screen, biophysical, small-molecule microarray, fluorescence 635 nm (AID 1181).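 Further: score merges 667 nm emission and signal to noise over triplicate slides.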 Conditions: small-molecule microarray binding, higher = more signal.

Structures are written as SMILES. Calls of active or inactive are those of the source. Unless noted, how the calls were made is not given here.

Chain of Dihydroorotate dehydrogenase (quinone), mitochondrial (Plasmodium falciparum (isolate 3D7)) (Q08210 whole entry, looked up): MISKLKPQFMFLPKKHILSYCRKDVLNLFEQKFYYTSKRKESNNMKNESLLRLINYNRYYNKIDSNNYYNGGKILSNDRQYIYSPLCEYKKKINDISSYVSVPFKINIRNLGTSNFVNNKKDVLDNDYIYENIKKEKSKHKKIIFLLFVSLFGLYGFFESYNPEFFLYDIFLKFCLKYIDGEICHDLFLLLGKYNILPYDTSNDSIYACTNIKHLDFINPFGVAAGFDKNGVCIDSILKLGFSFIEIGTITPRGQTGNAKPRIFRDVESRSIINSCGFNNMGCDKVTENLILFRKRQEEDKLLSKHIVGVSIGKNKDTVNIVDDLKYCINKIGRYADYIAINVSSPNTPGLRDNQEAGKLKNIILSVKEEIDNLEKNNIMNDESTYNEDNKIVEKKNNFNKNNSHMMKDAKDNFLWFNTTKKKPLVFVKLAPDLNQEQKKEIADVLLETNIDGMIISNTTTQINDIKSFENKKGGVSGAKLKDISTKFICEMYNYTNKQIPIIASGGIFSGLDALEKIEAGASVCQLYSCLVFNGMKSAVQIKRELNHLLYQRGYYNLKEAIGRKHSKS
Chain of E3 ubiquitin-protein ligase XIAP (Homo sapiens) (P98170 whole entry, looked up): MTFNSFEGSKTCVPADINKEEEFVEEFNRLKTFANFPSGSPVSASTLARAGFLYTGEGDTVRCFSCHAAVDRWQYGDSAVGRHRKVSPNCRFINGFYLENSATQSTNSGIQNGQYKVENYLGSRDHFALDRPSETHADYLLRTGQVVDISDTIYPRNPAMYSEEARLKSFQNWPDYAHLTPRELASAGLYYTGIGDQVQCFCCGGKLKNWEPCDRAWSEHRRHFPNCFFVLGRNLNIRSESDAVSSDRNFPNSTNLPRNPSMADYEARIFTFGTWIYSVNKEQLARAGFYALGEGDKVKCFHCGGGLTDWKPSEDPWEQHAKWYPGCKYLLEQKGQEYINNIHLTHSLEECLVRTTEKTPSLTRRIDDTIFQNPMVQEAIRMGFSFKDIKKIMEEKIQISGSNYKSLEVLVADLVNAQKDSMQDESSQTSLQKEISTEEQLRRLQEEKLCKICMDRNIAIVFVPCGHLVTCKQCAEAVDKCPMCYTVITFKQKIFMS

For `CN(C)CCCCNC(=O)[C@@H]1C[C@@H]2C(=O)N[C@@H](CCCCN)C(=O)N2[C@@H]1c1ccc(O)cc1`, the z-score in [1] is 0.637; in [2], 1.43 (inactive); in experiment [3], 0.832 (inactive); in experiment [5] it was 0.833 (inactive); in experiment [6] it was 2.32 (inactive); in experiment [7], 0.499 (inactive). For the same compound, the z-score in experiment [8] was 1.1 (inactive); in experiment [9], 0.918. For the same compound, the composite z-score was 0.0724 (inactive) in [4] and -0.131 in [10].
Regarding `COc1ccc(C(=O)Nc2cccc(CN3C(=O)[C@]4(O[C@H](CCn5cc(CCO)nn5)[C@@H]([Si](C)(C)c5ccc(OC)cc5)[C@@H]4C)c4ccccc43)c2)cc1`, the z-score in experiment [1] is -6.31; in [2] it was -7.34 (inactive); in experiment [3] it was -9.11 (active); in experiment [5] it was 1.12 (inactive); in [6], 4 (inactive); in [7], 0.216 (inactive). In addition, the z-score in experiment [8] is -0.883 (inactive); in experiment [9], -6.19. For the same compound, the figures for the composite z-score in experiment [4] and in experiment [10] were 2.2 (inactive) and -0.173, respectively.
For the compound `CCCCN1CC=CC23O[C@@H]4/C=C\CCCOC(=O)C4[C@H]2C(=O)N(CCCO)[C@@H]3C1=O` (stereo not given in full), the z-score was 0.426 in experiment [1]; 0.129 (inactive) in experiment [2]; 0.31 (inactive) in [3]; 0.55 (inactive) in [5]; -1.39 (inactive) in experiment [6]; -0.0564 (inactive) in [7]. Also, the z-score is -0.314 (inactive) in [8] and 0.309 in [9]. Besides, the figures for the composite z-score in [4] and in experiment [10] were 0.119 (inactive) and -0.31, respectively.
In the case of `C=CCN1C(=O)[C@]2(O[C@H](CCO)[C@@H]([Si](C)(C)c3ccc(OC)cc3)[C@@H]2C)c2cc(N(C=O)c3ccccc3)ccc21`, the z-score in experiment [1] is -6; in experiment [2], 1.14 (inactive); in experiment [3], -8.61 (active); in experiment [5], 0.0245 (inactive); in [6], 3.98 (inactive); in [7], 1.72 (inactive). In addition, the z-score is 0.905 (inactive) in experiment [8] and -6.23 in experiment [9]. For the same compound, the values for the composite z-score in experiment [4] and in experiment [10] were 0.637 (inactive) and -0.0189, respectively.
Regarding `CCC(CC)C(O)C1C=CC2C(=O)N(c3ccccc3)C(=O)C2N1Nc1ccccc1` (stereo not given), the z-score is 1.48 in experiment [1]; -1.61 (inactive) in experiment [2]; 0.33 (inactive) in experiment [3]; 2.07 (inactive) in experiment [5]; -0.166 (inactive) in experiment [6]; 0.55 (inactive) in experiment [7]. Besides, the z-score was 0.503 (inactive) in experiment [8] and 0.0861 in experiment [9]. The composite z-score was 0.246 (inactive) in experiment [4] and 0.212 in experiment [10].
Regarding `CC#CC(=O)Oc1ccc(Br)cc1C=CC(=O)OCC`, the z-score is -0.0419 in experiment [1]; -14.7 (active) in [2]; -2.38 (inactive) in experiment [3]; 0.312 (inactive) in [5]; -10.6 (active) in experiment [6]; -0.0142 (inactive) in experiment [7]. In addition, the z-score was -1.01 (inactive) in experiment [8] and -3 in [9]. Further, the composite z-score in experiment [4] was -0.632 (inactive); in experiment [10], 1.25.
Take `CC(=CC1CCCCC1)[C@@H](NC(=O)c1cccnc1)c1ccc(-c2ccccc2)cc1`: the z-score in experiment [1] is 0.41; in [2] it was 2.33 (inactive); in experiment [3] it was 0.382 (inactive); in [5], 1.93 (inactive); in experiment [6], 2.69 (inactive); in [7] it was -0.906 (inactive). For the same compound, the values for the z-score in [8] and in [9] were -0.871 (inactive) and -1.22, respectively. The results for the composite z-score in [4] and in experiment [10] were -0.22 (inactive) and -0.0095, respectively.
Regarding `C=C(CCCC)/C(=C/C[C@@H](OC(C)=O)c1cccc(OCCO)c1)c1cnc2ccccc2c1`, the z-score in [1] is -0.256; in experiment [2], -0.236 (inactive); in experiment [3] it was -0.657 (inactive); in [5], 0.108 (inactive); in [6] it was 0.647 (inactive); in [7], 0.309 (inactive). Moreover, the z-score in experiment [8] is -0.132 (inactive); in experiment [9], 0.418. Also, the composite z-score is -3.06 (inactive) in experiment [4] and -0.173 in [10].
Turning to `COC(=O)[C@@]1(Cc2ccc(OC)cc2)[C@H]2c3cc(C(=O)N4CCCC4)n(Cc4nc5ccccc5[nH]4)c3C[C@H]2CN1C(=O)c1ccccc1`, the z-score is 0.0719 in experiment [1]; 1.36 (inactive) in experiment [2]; -1.79 (inactive) in experiment [3]; -0.222 (inactive) in [5]; 0.736 (inactive) in experiment [6]; -0.0181 (inactive) in experiment [7]. For the same compound, the results for the z-score in experiment [8] and in experiment [9] were -0.104 (inactive) and -1.2, respectively. Also, the composite z-score in experiment [4] is 0.98 (inactive); in [10], 0.62.
For the compound `O=C(NC1CC1)[C@@H]1c2ccccc2C(=O)N(C2Cc3ccccc3C2)[C@H]1c1ccc(CO)cc1`, the z-score in experiment [1] was 0.21; in [2], -0.009 (inactive); in experiment [3] it was 0.475 (inactive); in experiment [5] it was 0.196 (inactive); in [6] it was 0.397 (inactive); in experiment [7] it was 0.223 (inactive). The z-score was 0.722 (inactive) in [8] and 0.543 in [9]. Moreover, the composite z-score in experiment [4] was -0.0711 (inactive); in experiment [10] it was -0.0044.
For the compound `CC(C)OC(=O)C=C1C[C@@H](c2cccc(Cl)c2)O[C@@H](c2cccc(Cl)c2)O1`, the z-score in experiment [1] is -0.307; in [2], -2.84 (inactive); in experiment [3], 0.147 (inactive); in experiment [5], 0.959 (inactive); in experiment [6], -0.587 (inactive); in [7] it was -0.581 (inactive). The z-score is 0.323 (inactive) in experiment [8] and -1.03 in [9]. Besides, the composite z-score in experiment [4] was -0.516 (inactive); in [10], 0.0307.
Turning to `CC(C)[C@@H](C(=O)O)n1cc(C2(O)CCCCC2)nn1`, the z-score is 0.853 in [1]; -1.45 (inactive) in experiment [2]; 0.979 (inactive) in [3]; 0.313 (inactive) in experiment [5]; -0.513 (inactive) in [6]; 0.738 (inactive) in experiment [7]. Further, the z-score is -0.195 (inactive) in experiment [8] and 0.354 in experiment [9]. Also, the values for the composite z-score in experiment [4] and in experiment [10] were -0.549 (inactive) and 0.0077, respectively.
Regarding `C=C(/C(=C/C[C@H](OC(=O)c1ccncc1)c1ccc(OCCO)cc1)c1cc(C(=O)OC)ccc1OC)C(C)C`, the z-score in experiment [1] was 0.438; in [2], -1.44 (inactive); in experiment [3] it was -0.0968 (inactive); in experiment [5] it was -0.681 (inactive); in [6], -0.517 (inactive); in [7], -0.427 (inactive). In addition, the z-score in [8] was -0.579 (inactive); in experiment [9], -0.0979. For the same compound, the composite z-score in experiment [4] was -1.88 (inactive); in experiment [10], -0.0095.
